This passage reports inhibition results from ChEMBL document CHEMBL1961873, “Compounds: GSK PKIS; Assays: Nanosyn kinase panel” (2012).

For assay [1], the target named is Serine/threonine-protein kinase PAK 6 (Homo sapiens) (UniProt Q9NQU5). The conditions noted are these: at 1 µM.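 Note: values are mean percent inhibition of PAK6 kinase.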
Assay [2] has as its system Tyrosine-protein kinase ABL1 (Homo sapiens), P00519 [E255K]. The conditions noted are these: at 0.1 µM.
Assay [3] has the same test system. The settings on record: at 1 µM.
The test system of assay [4] is Tyrosine-protein kinase ABL1 (Homo sapiens), P00519 [H396P]. The conditions noted are these: at 0.1 µM.
Assay [5] shares this test system. The conditions noted are these: at 1 µM.
In assay [6] the test system is Tyrosine-protein kinase ABL1 (Homo sapiens), P00519 [M351T]. The settings on record: at 0.1 µM.
Assay [7] shares this test system. The settings on record: at 1 µM.
For assay [8], the system named is Tyrosine-protein kinase ABL1 (Homo sapiens), P00519 [Q252H]. The conditions noted are these: at 0.1 µM.
Assay [9] has the same test system. The settings on record: at 1 µM.
Assay [10] deals with Tyrosine-protein kinase ABL1 (Homo sapiens), P00519 [T315I]. The settings on record: at 0.1 µM.
For assay [11] the test system is unchanged. The conditions noted are these: at 1 µM.
In assay [12] the test system is Tyrosine-protein kinase ABL1 (Homo sapiens), P00519 [Y253F]. The settings on record: at 0.1 µM.
The test system is the same in assay [13]. The settings on record: at 1 µM.
The target of assay [14] is Tyrosine-protein kinase ABL1 (Homo sapiens) (UniProt P00519). The conditions noted are these: at 0.1 µM.
Assay [15] shares this target. The settings on record: at 1 µM.
The target in assay [16] is ALK tyrosine kinase receptor (Homo sapiens) (UniProt Q9UM73). The settings on record: at 0.1 µM.
For assay [17] the target is unchanged. The settings on record: at 1 µM.
For assay [18], the target named is Tyrosine-protein kinase ABL2 (Homo sapiens) (UniProt P42684). The conditions noted are these: at 0.1 µM.
Assay [19] shares this target. The settings on record: at 1 µM.
For assay [20], the target named is Tyrosine-protein kinase receptor UFO (Homo sapiens) (UniProt P30530). The settings on record: at 0.1 µM.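 Note: values are mean percent inhibition of AXL from the GSK PKIS screen.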
Chain of Tyrosine-protein kinase receptor UFO (Homo sapiens) (P30530 whole entry): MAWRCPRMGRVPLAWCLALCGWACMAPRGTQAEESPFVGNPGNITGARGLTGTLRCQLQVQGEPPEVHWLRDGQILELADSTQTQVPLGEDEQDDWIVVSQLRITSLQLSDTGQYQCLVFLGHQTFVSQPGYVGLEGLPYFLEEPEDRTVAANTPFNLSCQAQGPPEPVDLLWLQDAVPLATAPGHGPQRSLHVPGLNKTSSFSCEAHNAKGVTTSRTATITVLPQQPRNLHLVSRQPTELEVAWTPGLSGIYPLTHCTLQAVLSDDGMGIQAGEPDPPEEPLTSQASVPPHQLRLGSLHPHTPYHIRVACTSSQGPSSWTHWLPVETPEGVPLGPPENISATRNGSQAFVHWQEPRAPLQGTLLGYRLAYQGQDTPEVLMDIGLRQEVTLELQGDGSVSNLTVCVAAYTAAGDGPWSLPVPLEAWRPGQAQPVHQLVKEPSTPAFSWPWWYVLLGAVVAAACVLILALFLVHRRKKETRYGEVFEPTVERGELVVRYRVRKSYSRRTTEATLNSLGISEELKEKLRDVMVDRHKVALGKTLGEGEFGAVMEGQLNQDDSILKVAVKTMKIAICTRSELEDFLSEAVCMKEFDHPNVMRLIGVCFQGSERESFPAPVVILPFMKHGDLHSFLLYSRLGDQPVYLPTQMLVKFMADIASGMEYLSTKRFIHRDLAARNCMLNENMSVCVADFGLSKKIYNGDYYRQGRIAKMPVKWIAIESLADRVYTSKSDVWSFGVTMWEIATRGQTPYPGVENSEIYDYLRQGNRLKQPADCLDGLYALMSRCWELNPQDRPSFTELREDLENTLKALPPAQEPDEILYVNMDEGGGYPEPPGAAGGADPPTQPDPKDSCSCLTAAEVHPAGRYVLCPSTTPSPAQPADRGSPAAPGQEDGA

Chain of Serine/threonine-protein kinase PAK 6 (Homo sapiens) (Q9NQU5 whole entry, looked up): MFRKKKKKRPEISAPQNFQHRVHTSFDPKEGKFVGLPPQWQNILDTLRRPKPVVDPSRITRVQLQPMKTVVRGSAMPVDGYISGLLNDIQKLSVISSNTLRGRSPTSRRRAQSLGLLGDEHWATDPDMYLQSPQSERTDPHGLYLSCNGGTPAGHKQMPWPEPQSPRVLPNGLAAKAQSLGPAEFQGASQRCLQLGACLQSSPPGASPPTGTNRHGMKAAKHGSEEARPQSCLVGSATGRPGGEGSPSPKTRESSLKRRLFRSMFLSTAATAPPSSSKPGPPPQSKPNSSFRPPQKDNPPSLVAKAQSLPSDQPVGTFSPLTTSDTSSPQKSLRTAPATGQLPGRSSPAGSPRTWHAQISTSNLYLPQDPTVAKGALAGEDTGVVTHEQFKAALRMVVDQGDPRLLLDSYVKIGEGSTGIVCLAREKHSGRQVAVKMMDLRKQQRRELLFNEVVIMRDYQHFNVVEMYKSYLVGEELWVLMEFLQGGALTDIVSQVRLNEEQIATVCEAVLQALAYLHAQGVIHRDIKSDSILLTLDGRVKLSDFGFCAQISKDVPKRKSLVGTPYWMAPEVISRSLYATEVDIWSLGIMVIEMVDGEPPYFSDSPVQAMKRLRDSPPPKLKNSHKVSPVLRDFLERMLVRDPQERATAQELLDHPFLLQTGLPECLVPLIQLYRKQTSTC
Chain of ALK tyrosine kinase receptor (Homo sapiens) (Q9UM73 19-1620 limits assumed): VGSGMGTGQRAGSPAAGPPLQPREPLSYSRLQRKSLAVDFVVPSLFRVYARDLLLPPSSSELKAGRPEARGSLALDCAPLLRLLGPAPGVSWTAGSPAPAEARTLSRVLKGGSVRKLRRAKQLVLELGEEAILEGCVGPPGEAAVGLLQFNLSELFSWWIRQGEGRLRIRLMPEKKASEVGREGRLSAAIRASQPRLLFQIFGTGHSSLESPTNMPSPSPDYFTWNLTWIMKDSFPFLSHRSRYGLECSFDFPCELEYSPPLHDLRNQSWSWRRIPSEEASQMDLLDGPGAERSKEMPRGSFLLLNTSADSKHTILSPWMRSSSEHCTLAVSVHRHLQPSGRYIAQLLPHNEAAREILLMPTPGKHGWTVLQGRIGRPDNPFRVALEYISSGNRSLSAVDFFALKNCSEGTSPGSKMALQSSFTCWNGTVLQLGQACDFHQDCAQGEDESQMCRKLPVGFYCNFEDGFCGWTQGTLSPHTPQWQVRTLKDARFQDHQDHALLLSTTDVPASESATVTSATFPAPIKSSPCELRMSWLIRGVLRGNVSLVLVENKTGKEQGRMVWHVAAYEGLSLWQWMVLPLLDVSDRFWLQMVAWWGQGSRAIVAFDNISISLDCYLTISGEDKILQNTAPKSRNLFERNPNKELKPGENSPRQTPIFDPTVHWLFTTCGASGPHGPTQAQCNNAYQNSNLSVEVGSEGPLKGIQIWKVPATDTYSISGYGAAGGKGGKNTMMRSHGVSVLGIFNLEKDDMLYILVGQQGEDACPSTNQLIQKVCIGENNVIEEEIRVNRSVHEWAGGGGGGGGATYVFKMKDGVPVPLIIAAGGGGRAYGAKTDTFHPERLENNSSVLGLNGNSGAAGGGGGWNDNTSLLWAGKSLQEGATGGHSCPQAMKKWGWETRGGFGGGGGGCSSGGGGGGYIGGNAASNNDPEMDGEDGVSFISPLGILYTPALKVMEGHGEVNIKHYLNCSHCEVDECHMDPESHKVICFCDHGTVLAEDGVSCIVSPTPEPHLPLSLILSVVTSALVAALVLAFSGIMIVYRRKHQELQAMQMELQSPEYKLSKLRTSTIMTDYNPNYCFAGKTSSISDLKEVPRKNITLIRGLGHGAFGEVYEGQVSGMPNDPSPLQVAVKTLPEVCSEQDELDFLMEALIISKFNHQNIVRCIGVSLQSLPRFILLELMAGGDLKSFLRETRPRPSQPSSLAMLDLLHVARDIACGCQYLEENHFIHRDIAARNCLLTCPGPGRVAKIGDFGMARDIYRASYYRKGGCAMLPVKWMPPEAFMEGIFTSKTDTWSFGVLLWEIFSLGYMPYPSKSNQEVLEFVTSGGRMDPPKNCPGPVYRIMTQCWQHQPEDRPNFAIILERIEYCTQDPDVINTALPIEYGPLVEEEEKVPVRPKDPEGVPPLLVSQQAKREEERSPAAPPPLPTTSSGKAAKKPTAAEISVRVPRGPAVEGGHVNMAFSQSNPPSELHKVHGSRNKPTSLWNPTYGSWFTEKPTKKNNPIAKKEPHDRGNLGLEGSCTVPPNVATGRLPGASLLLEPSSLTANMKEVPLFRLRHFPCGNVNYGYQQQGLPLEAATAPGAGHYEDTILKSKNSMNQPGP
Chain of Tyrosine-protein kinase ABL2 (Homo sapiens) (P42684 whole entry): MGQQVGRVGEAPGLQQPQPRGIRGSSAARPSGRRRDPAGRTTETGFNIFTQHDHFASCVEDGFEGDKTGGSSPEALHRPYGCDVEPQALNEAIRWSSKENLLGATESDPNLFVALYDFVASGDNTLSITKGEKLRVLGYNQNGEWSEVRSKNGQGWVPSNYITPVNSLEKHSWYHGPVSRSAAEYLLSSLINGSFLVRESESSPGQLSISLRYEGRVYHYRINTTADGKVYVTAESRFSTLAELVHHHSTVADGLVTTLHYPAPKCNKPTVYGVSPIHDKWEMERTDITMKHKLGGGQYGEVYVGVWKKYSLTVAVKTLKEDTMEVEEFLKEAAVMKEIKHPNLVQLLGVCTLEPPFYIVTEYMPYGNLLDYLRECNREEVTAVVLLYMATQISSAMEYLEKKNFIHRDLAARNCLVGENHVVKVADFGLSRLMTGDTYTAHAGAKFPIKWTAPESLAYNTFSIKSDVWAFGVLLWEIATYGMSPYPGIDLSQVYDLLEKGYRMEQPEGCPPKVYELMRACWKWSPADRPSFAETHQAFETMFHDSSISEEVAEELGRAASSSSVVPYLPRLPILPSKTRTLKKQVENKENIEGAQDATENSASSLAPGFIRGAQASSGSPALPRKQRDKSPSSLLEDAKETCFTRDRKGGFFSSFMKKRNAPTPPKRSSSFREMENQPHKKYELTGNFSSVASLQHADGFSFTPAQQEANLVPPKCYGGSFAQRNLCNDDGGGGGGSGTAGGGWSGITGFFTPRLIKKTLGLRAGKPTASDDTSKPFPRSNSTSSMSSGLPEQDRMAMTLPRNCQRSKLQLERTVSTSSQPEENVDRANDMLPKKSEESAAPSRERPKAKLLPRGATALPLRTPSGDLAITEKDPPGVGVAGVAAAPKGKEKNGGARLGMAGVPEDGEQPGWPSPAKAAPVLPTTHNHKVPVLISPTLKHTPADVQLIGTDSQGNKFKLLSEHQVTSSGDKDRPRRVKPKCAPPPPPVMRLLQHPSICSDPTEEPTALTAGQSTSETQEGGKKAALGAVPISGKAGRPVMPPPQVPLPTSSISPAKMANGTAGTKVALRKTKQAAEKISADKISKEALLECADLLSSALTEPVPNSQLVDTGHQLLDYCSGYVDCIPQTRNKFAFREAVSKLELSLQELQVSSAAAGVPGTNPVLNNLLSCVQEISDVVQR

Regarding `CCn1c(-c2nonc2N)nc2c(C#CC(C)(C)O)ncc(OCC3CCNCC3)c21`, the inhibition is 69.3% in assay [1]; -0.11% in [2]; 4.95% in assay [3]; 1.89% in assay [4]; 4.52% in assay [5]; -1.14% in assay [6]. Also, the inhibition in [7] is 5.41%; in assay [8] it was 1.06%; in [9], 3.85%; in assay [10], 0.9%; in assay [11], 4.1%; in assay [12], 2.44%. For the same compound, the inhibition in assay [13] was 5.73%; in [14], -2.19%; in assay [15] it was 2.09%; in assay [16], -2.65%; in [17], 0.19%; in assay [18], -1.08%. For the same compound, the inhibition in assay [19] was -2.22%; in assay [20] it was -2.5%.
Turning to `COc1cccc(COc2cc(-n3cnc4ccccc43)sc2C(N)=O)c1`, the inhibition in assay [1] was -1.23%; in assay [2] it was -0.78%; in assay [3], -0.15%; in assay [4], -1.23%; in assay [5], 3.19%; in [6], -1.62%. The inhibition in [7] was 2.97%; in assay [8], -0.55%; in assay [9] it was 3.14%; in [10] it was -1.92%; in [11], 0.66%; in [12], -1.91%. The inhibition is 2.67% in assay [13]; -2.41% in assay [14]; 0.81% in assay [15]; -0.33% in assay [16]; 2.9% in assay [17]; -0.24% in [18]. Besides, the values for the inhibition in [19] and in assay [20] were 0.86% and 0.14%, respectively.
In the case of `COc1cc(C=NNc2ncnc3c2cnn3Cc2ccccc2)ccc1O`, the inhibition in [1] is -8.83%; in assay [2], 32.5%; in [3], 82.7%; in [4] it was 52.3%; in [5], 90%; in [6] it was 54.1%. The inhibition was 89.2% in assay [7]; 57.7% in [8]; 92.2% in assay [9]; 12.6% in assay [10]; 61.6% in [11]; 52.2% in [12]. In addition, the inhibition in assay [13] is 90.8%; in assay [14] it was 40.6%; in assay [15] it was 71.9%; in assay [16], -4.96%; in assay [17], -2.43%; in assay [18] it was 20.3%. The figures for the inhibition in assay [19] and in assay [20] were 49.2% and 5.07%, respectively.
Consider `Cc1cc(-c2ccco2)cc(C)c1/C=C/c1cncc(-c2nn[nH]n2)c1`, for which the inhibition amounted to 3.04% in assay [1]; 0.2% in [2]; 2.01% in [3]; 1.54% in [4]; 4.02% in [5]; 3.02% in assay [6]. Also, the inhibition in assay [7] stood at 4.16%; in assay [8], 1.99%; in assay [9], 4.16%; in assay [10], 0.41%; in assay [11] it was 2.45%; in assay [12], 1.92%. Moreover, the inhibition in [13] amounted to 4.15%; in assay [14], 2.83%; in assay [15] it was 4.58%; in assay [16], 2.41%; in assay [17] it was 2.74%; in assay [18] it was 2.77%. The inhibition came out at 8.69% in assay [19] and 0.06% in [20].
As to `CCn1c(-c2nonc2N)nc2c(C#CC(C)(C)O)nc(O[C@@H](CN)c3ccccc3)cc21`, the inhibition was 67.6% in [1]; -0.39% in assay [2]; -0.58% in [3]; -0.59% in [4]; -0.29% in [5]; 0.75% in assay [6]. Also, the inhibition in assay [7] is 5.14%; in [8], -0.46%; in [9], 0.03%; in [10] it was 1.03%; in assay [11], 4.28%; in assay [12], -0.01%. Also, the inhibition came out at 0.57% in assay [13]; 0.27% in [14]; 5.55% in assay [15]; 0.41% in assay [16]; 19.6% in assay [17]; 1.15% in [18]. Besides, the inhibition in assay [19] came out at 6.91%; in assay [20], 1.96%.
`CCn1c(-c2nonc2N)nc2c(C#CC(C)(C)O)ncc(OC[C@@H]3CCCN3)c21`: the inhibition in assay [1] is 58.4%; in assay [2] it was -0.36%; in assay [3], -0.79%; in assay [4], 1.51%; in assay [5], 6.5%; in assay [6], -0.07%. Moreover, the inhibition in assay [7] is 1.33%; in assay [8] it was 1.26%; in assay [9], -0.4%; in assay [10], 0.19%; in assay [11], 0.65%; in [12], 0.65%. Besides, the inhibition in [13] is -0.13%; in [14], 1.81%; in assay [15], -0.45%; in [16], -0.46%; in assay [17], 1.45%; in [18], 1.42%. Also, the inhibition in [19] was 2.28%; in [20], 0.65%.
In the case of `NS(=O)(=O)c1ccc(-c2ccc3c(NC(=O)C4CC4)n[nH]c3c2)cc1`, the inhibition in assay [1] came to 9.03%; in assay [2] it was 2.79%; in assay [3] it was 7.46%; in assay [4], 4.05%; in assay [5], 17.1%; in assay [6], 3.23%. Also, the inhibition in assay [7] was determined as 16.9%; in assay [8] it was 6.44%; in assay [9], 8.2%; in assay [10], 5.41%; in assay [11], 15.1%; in [12], 4.41%. The inhibition in assay [13] worked out at 8.81%; in [14] it was 8.32%; in [15], 14.2%; in assay [16], 2.73%; in assay [17] it was 3.11%; in [18], 6.43%. Also, the results for the inhibition in [19] and in [20] were 7.09% and -4.27%, respectively.
